The supplement of paper PMC12045047
Structures can show the parent of a compound that is named as a salt.

Test system: primary human airway basal cells (HBEC, luciferase-transduced)
Assay: proliferation (luciferase bioluminescence) Z score relative to plate mean; higher = more proliferation / more cells, active = 1.96 or more
Conditions: donor: 1; 0.5 µM; library: ENZO Libraries; 4 days
Procedure: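 Primary human bronchial epithelial (airway basal) cells from two donors, lentivirally transduced with pHIV-Luc-ZsGreen, were seeded at 2000 cells/well in 384-well plates in FAD medium with ENZO or Prestwick library compounds and cultured for 4 days. Luciferin was then added and bioluminescence was read as a measure of cell number. Relative light units were converted to Z scores against the plate, and the mean of triplicate wells is reported.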

proliferation, inactive:
CO[C@H]1C[C@@H]2CC[C@@H](C)[C@@](O)(O2)C(=O)C(=O)N2CCCC[C@H]2C(=O)O[C@H]([C@H](C)C[C@@H]2CC[C@@H](O)[C@H](OC)C2)CC(=O)[C@H](C)/C=C(\C)[C@@H](O)[C@@H](OC)C(=O)[C@H](C)C[C@H](C)/C=C/C=C/C=C/1C [Rapamycin] -3.38
N=C(N)Nc1ccc(C(=O)Oc2ccc3cc(C(=N)N)ccc3c2)cc1 [Nafamostat mesylate] 0.0117
O=C(CCCCCCC(=O)NO)NO [Suberoyl bis-hydroxamic acid] 0.147
C=C(C)[C@@H](CC=C(C)C)C[C@@]12C[C@@H](CC=C(C)C)C(C)(C)[C@@](CC=C(C)C)(C(=O)C(C(=O)c3ccc(O)c(O)c3)=C1O)C2=O [Garcinol] -0.468
Cc1ccc(C(=O)c2cc(/C=C/C(=O)NO)n(C)c2)cc1 -0.0732
N#C/C(=C\c1ccc(O)c(O)c1)C(N)=O -0.0866
CCOC(=O)c1ccc(OC(=O)CCCCCNC(=N)N)cc1 [Gabexate mesylate] -0.301
O=C(O[C@@H]1Cc2c(O)cc(O)cc2O[C@@H]1c1cc(O)c(O)c(O)c1)c1cc(O)c(O)c(O)c1 [Epigallocatechin gallate] 0.183
CCCCCCCCCC(=O)N[C@@H](CCCN=C(N)N)C(=O)N[C@H](C(=O)N[C@@H](CCCCN)C(=O)N[C@@H](CCCN=C(N)N)C(=O)CCl)C(C)C 0.21
CC(C)c1cnc(NC(=O)Cc2ccccc2)s1 0.304
Oc1ccc(-c2nc(-c3ccc(F)cc3)c(-c3ccncc3)[nH]2)cc1 0.995
Nc1ccc(CC(CC(=O)O)C(=O)O)cc1 [4-Amino-D L-benzylsuccinic acid] 0.379
O=C1c2ccccc2C(=O)c2c(NCCc3ccc(O)cc3)ccc(NCCc3ccc(O)cc3)c21 0.275
CC[C@H](CO)Nc1nc(NCc2ccccc2)c2ncn(C(C)C)c2n1 [Roscovitine] -0.00187
COC(=O)C[C@H](NC(=O)[C@H](C)NC(=O)[C@@H](NC(=O)OCc1ccccc1)C(C)C)C(=O)CF -0.208
O=C(O)CNC(=O)C(CS)Cc1ccccc1 (racemic) [DL-Thiorphan] 0.124
O=C(CCCN1C(=O)c2cccc3cccc(c23)C1=O)NO [Nullscript] 0.202
CSCCC(C=O)NC(=O)C(CC(C)C)NC(=O)[C@H](CC(C)C)NC(C)=O (stereo not given in full) [Calpain Inhibitor II (ALLM)] 0.241
CC(C)C[C@H](NP(=O)(O)O[C@@H]1O[C@@H](C)[C@H](O)[C@@H](O)[C@H]1O)C(=O)N[C@@H](Cc1c[nH]c2ccccc12)C(=O)O [Phosphoramidon] -0.109
Nc1nc2ncnc-2c[nH]1 [2-Aminopurine] -0.301

Same assay, conditions: donor: 1; 5 µM; library: ENZO Libraries; 4 days

proliferation, inactive:
CO[C@H]1C[C@@H]2CC[C@@H](C)[C@@](O)(O2)C(=O)C(=O)N2CCCC[C@H]2C(=O)O[C@H]([C@H](C)C[C@@H]2CC[C@@H](O)[C@H](OC)C2)CC(=O)[C@H](C)/C=C(\C)[C@@H](O)[C@@H](OC)C(=O)[C@H](C)C[C@H](C)/C=C/C=C/C=C/1C [Rapamycin] -1.63
N=C(N)Nc1ccc(C(=O)Oc2ccc3cc(C(=N)N)ccc3c2)cc1 [Nafamostat mesylate] -0.0211
O=C(CCCCCCC(=O)NO)NO [Suberoyl bis-hydroxamic acid] -0.101
C=C(C)[C@@H](CC=C(C)C)C[C@@]12C[C@@H](CC=C(C)C)C(C)(C)[C@@](CC=C(C)C)(C(=O)C(C(=O)c3ccc(O)c(O)c3)=C1O)C2=O [Garcinol] -0.215
Cc1ccc(C(=O)c2cc(/C=C/C(=O)NO)n(C)c2)cc1 -0.0538
N#C/C(=C\c1ccc(O)c(O)c1)C(N)=O -0.0854
CCOC(=O)c1ccc(OC(=O)CCCCCNC(=N)N)cc1 [Gabexate mesylate] 0.0316
O=C(O[C@@H]1Cc2c(O)cc(O)cc2O[C@@H]1c1cc(O)c(O)c(O)c1)c1cc(O)c(O)c(O)c1 [Epigallocatechin gallate] -0.177
CCCCCCCCCC(=O)N[C@@H](CCCN=C(N)N)C(=O)N[C@H](C(=O)N[C@@H](CCCCN)C(=O)N[C@@H](CCCN=C(N)N)C(=O)CCl)C(C)C 0.0695
CC(C)c1cnc(NC(=O)Cc2ccccc2)s1 0.142
Oc1ccc(-c2nc(-c3ccc(F)cc3)c(-c3ccncc3)[nH]2)cc1 0.0853
Nc1ccc(CC(CC(=O)O)C(=O)O)cc1 [4-Amino-D L-benzylsuccinic acid] -0.241
O=C1c2ccccc2C(=O)c2c(NCCc3ccc(O)cc3)ccc(NCCc3ccc(O)cc3)c21 -0.000622
CC[C@H](CO)Nc1nc(NCc2ccccc2)c2ncn(C(C)C)c2n1 [Roscovitine] -0.592
COC(=O)C[C@H](NC(=O)[C@H](C)NC(=O)[C@@H](NC(=O)OCc1ccccc1)C(C)C)C(=O)CF -0.0506
O=C(O)CNC(=O)C(CS)Cc1ccccc1 (racemic) [DL-Thiorphan] -0.0316
O=C(CCCN1C(=O)c2cccc3cccc(c23)C1=O)NO [Nullscript] -0.00941
CSCCC(C=O)NC(=O)C(CC(C)C)NC(=O)[C@H](CC(C)C)NC(C)=O (stereo not given in full) [Calpain Inhibitor II (ALLM)] -0.104
CC(C)C[C@H](NP(=O)(O)O[C@@H]1O[C@@H](C)[C@H](O)[C@@H](O)[C@H]1O)C(=O)N[C@@H](Cc1c[nH]c2ccccc12)C(=O)O [Phosphoramidon] 0.079
Nc1nc2ncnc-2c[nH]1 [2-Aminopurine] -0.296
